Data taken from PubChem BioAssay (NCATS).
Records with an inconclusive call do not appear. Active and inactive are the calls of the source. Calls come from the whole dose curve; as a rule, active = well fitted cell-killing curve with a large enough effect; inconclusive = small, poorly fitted or top-dose-only effect, or effect the other way; inactive = no such curve, though single readings can be large or run the other way.
Potency is the fitted concentration of half-maximal effect.

Assay: Quantitative High-Throughput drug screen in 47 multiple myeloma cell lines against the NCATS MIPE library collection: ARP1_JJKsccF8 cell viability assay (AID 1918928; note: nearly all actives have a fitted effect of over 40% in size)
Details: ARP1 myeloma cells viability, CellTiter-Glo ATP, 48 h; series mostly up to 45.8 µM
How it was run: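 500 cells/well; MIPE 4.0 library pinned in; 48 h, 37 °C, 5% CO2; CellTiter-Glo ATP luminescence. Controls: DMSO = 100% viability, medium only = 0%.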
For `CC(C)c1onc(-c2c(Cl)cccc2Cl)c1COc1ccc(C=Cc2cccc(C(=O)O)c2)c(Cl)c1`, the Potency was “inactive”.
With `CN(C)CCN(Cc1ccc(Cl)cc1)c1ccccn1` the Potency was “inactive”.
In the case of `CCCC1OC2C[C@@H]3[C@H]4CCC5=CC(=O)C=C[C@]5(C)[C@H]4C(O)C[C@]3(C)[C@]2(C(=O)CO)O1` (some centres undefined), the Potency is reported as 0.469 µM (active).
In the case of `CCNC(=O)CCCC=CC[C@@H]1[C@H](C=CC(O)CCc2ccccc2)[C@@H](O)C[C@@H]1O` (some centres undefined), the Potency is reported as 10.5 µM (active).
For `C=C1c2cccc(O)c2C(O)=C2C(=O)[C@@]3(O)C(O)=C(C(N)=O)C(=O)[C@@H](N(C)C)[C@@H]3[C@@H](O)[C@H]12`, the Potency was 23.5 µM (active).

Assay: Quantitative High-Throughput drug screen in 47 multiple myeloma cell lines against the NCATS MIPE library collection: ARD_JJKsccE7 cell viability assay (AID 1918929)
Details: ARD myeloma cell line viability, CellTiter-Glo, 48 h; series mostly up to 45.8 µM
How it was run: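 Myeloma cells (500 per well) were exposed to MIPE 4.0 compounds by pin transfer and incubated 48 hours at 37C, 5% CO2. Viability was read as ATP by CellTiter-Glo luminescence, normalised to DMSO (100%) and media-only (0%) wells.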
With `O=C(O)C1=CO[C@@H](O[C@@H]2O[C@H](CO)[C@H](O)[C@H](O)[C@H]2O)[C@@H]2C(CO)=CC[C@H]12` the Potency was “inactive”.
For `CN(C)N=Nc1nc[nH]c1C(N)=O`, the Potency was 0.187 µM (active).
In the case of `CON(C)C(=O)N1N=C(c2cc(F)ccc2F)S[C@]1(CCCN)c1ccccc1`, the Potency is reported as 0.001 µM (active).
For `CCN(CC)CCCCNc1nc2cc(Cl)c(Cl)cc2nc1-c1ccc(-c2cccs2)s1`, the Potency was 8.33 µM (active).
In the case of `CCNC(=O)[C@H]1O[C@@H](n2cnc3c(N)nc(NCCc4ccc(CCC(=O)O)cc4)nc32)[C@H](O)[C@H]1O`, the Potency is reported as “inactive”.
For `CC=C(C(=CC)c1ccc(O)cc1)c1ccc(O)cc1`, the Potency was 23.5 µM (active).
For `O=C1CCCC(=O)C1C(=O)c1ccc(C(F)(F)F)cc1[N+](=O)[O-]`, the Potency was 6.62 µM (active).
For `CN1CCN2c3ncccc3Cc3ccccc3C2C1` (centres undefined), the Potency was “inactive”.
In the case of `CN[C@@H]1[C@@H](O)[C@@H](O[C@@H]2[C@@H](O)[C@H](O[C@H]3O[C@H](CN)[C@@H](O)[C@H](O)[C@@H]3O)[C@@H](N)C[C@@H]2NC(=O)[C@@H](O)CN)OC[C@]1(C)O`, the Potency is reported as “inactive”.
